The campaign covered roughly 5,500 compounds. About 2,000 (36%) were called active. About 18% were inconclusive and are not listed. No stated cut-off is given here; in the data, active means normalized growth mostly below about 0.91 (no sharp cut-off); inconclusive means no clear call, values can overlap the other calls; inactive means mostly above about 0.92. This is one part of the list.
Test: chemical genetic growth profiling, strain panel (AID 1159580);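 further: tested at 20 µM; growth read once vehicle control cultures reached saturation at 30 °C; 1 = growth at the plate median or of vehicle wells; lower values mean less growth of the strain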
Details: growth OD

Measured: normalized growth

CC(=O)OC1CCC2C3CCc4cc(O)ccc4C3CCC12C (stereo unspecified)
active: S. cerevisiae deletion strains, locus YLR262C, strain YPT6 (second series), hits give low values 0.856 | S. cerevisiae deletion strains, locus YLR342W, strain FKS1, hits give low values 0.886 | S. cerevisiae deletion strains, locus YLR357W, strain rsc2, hits give low values 0.848 | S. cerevisiae deletion strains, locus YMR307W, strain GAS1, hits give low values 0.54 | S. cerevisiae deletion strains, locus YNL233W, strain BNI4, hits give low values 0.806 | S. cerevisiae deletion strains, locus YPL106C, strain sse1, hits give low values 0.848
inactive: S. cerevisiae deletion strains, locus YJR075W, strain HOC1, hits give low values 0.919 | S. cerevisiae deletion strains, locus YKL009W, strain mrt4, hits give low values 0.923 | S. cerevisiae deletion strains, locus YKL068W, hits give low values 1.01 | S. cerevisiae deletion strains, locus YKL085W, strain MDH1 (second series), hits give low values 0.98 | S. cerevisiae deletion strains, locus YKL085W, strain MDH1, hits give low values 0.98 | S. cerevisiae deletion strains, locus YKL160W, strain elf1, hits give low values 0.904 | S. cerevisiae deletion strains, locus YKL190W, strain CNB1, hits give low values 1.01 | S. cerevisiae deletion strains, locus YKR001C, strain vps1, hits give low values 0.977 | S. cerevisiae deletion strains, locus YKR026C, strain gcn3, hits give low values 0.998 | S. cerevisiae deletion strains, locus YKR091W, strain srl3, hits give low values 1 | S. cerevisiae deletion strains, locus YLL001W, strain dnm1, hits give low values 0.963 | S. cerevisiae deletion strains, locus YLL026W, hits give low values 0.996 | S. cerevisiae deletion strains, locus YLL041C, strain sdh2, hits give low values 1.02 | S. cerevisiae deletion strains, locus YLR027C, strain aat2, hits give low values 0.976 | S. cerevisiae deletion strains, locus YLR039C, strain RIC1, hits give low values 0.86 | S. cerevisiae deletion strains, locus YLR058C, strain SHM2, hits give low values 0.971 | S. cerevisiae deletion strains, locus YLR102C, strain apc9, hits give low values 1.02 | S. cerevisiae deletion strains, locus YLR113W, strain HOG1, hits give low values 0.918 | S. cerevisiae deletion strains, locus YLR221C, strain rsa3, hits give low values 0.949 | S. cerevisiae deletion strains, locus YLR258W, strain gsy2, hits give low values 0.978 | S. cerevisiae deletion strains, locus YLR262C, strain YPT6, hits give low values 0.832 | S. cerevisiae deletion strains, locus YLR268W, strain sec22, hits give low values 0.97 | S. cerevisiae deletion strains, locus YLR320W, strain mms22, hits give low values 0.922 | S. cerevisiae deletion strains, locus YLR330W, strain CHS5, hits give low values 1.02 | S. cerevisiae deletion strains, locus YLR342W, strain FKS1 (second series), hits give low values 0.891 | S. cerevisiae deletion strains, locus YLR370C, strain arc18, hits give low values 0.98 | S. cerevisiae deletion strains, locus YLR371W, strain rom2, hits give low values 1.01 | S. cerevisiae deletion strains, locus YLR384C, strain iki3, hits give low values 0.964 | S. cerevisiae deletion strains, locus YLR418C, strain cdc73, hits give low values 0.941 | S. cerevisiae deletion strains, locus YML016C, strain PPZ1, hits give low values 1 | S. cerevisiae deletion strains, locus YML032C, strain rad52, hits give low values 0.954 | S. cerevisiae deletion strains, locus YML120C, strain ndi1, hits give low values 0.98 | S. cerevisiae deletion strains, locus YML124C, strain tub3, hits give low values 1.01 | S. cerevisiae deletion strains, locus YMR058W, strain fet3, hits give low values 0.983 | S. cerevisiae deletion strains, locus YMR078C, strain ctf18, hits give low values 1.02 | S. cerevisiae deletion strains, locus YMR125W, strain sto1, hits give low values 0.927 | S. cerevisiae deletion strains, locus YMR129W, hits give low values 1.01 | S. cerevisiae deletion strains, locus YMR205C, strain PFK2, hits give low values 0.954 | S. cerevisiae deletion strains, locus YMR223W, strain ubp8, hits give low values 0.969 | S. cerevisiae deletion strains, locus YMR231W, strain pep5, hits give low values 1.01 | S. cerevisiae deletion strains, locus YMR263W, strain SAP30, hits give low values 0.919 | S. cerevisiae deletion strains, locus YNL067W, strain RPL9B, hits give low values 0.945 | S. cerevisiae deletion strains, locus YNL071W, strain lat1, hits give low values 0.994 | S. cerevisiae deletion strains, locus YNL153C, strain GIM3, hits give low values 0.891 | S. cerevisiae deletion strains, locus YNL183C, strain NPR1, hits give low values 0.885 | S. cerevisiae deletion strains, locus YNL209W, strain ssb2, hits give low values 0.982 | S. cerevisiae deletion strains, locus YNL248C, strain rpa49, hits give low values 0.975 | S. cerevisiae deletion strains, locus YNL250W, strain rad50, hits give low values 1.01 | S. cerevisiae deletion strains, locus YNL271C, strain bni1, hits give low values 1.02 | S. cerevisiae deletion strains, locus YNL298W, strain CLA4, hits give low values 0.973 | S. cerevisiae deletion strains, locus YNL307C, strain MCK1, hits give low values 1 | S. cerevisiae deletion strains, locus YNL322C, strain KRE1 (second series), hits give low values 0.973 | S. cerevisiae deletion strains, locus YNL322C, strain KRE1, hits give low values 0.963 | S. cerevisiae deletion strains, locus YNR049C, strain mso1, hits give low values 1.01 | S. cerevisiae deletion strains, locus YNR052C, strain pop2, hits give low values 1.01 | S. cerevisiae deletion strains, locus YOL006C, strain TOP1, hits give low values 0.942 | S. cerevisiae deletion strains, locus YOL012C, strain htz1 1.3 | S. cerevisiae deletion strains, locus YOL147C, strain pex11, hits give low values 1.02 | S. cerevisiae deletion strains, locus YOR001W, strain rrp6, hits give low values 0.966 | S. cerevisiae deletion strains, locus YOR061W, strain CKA2, hits give low values 1 | S. cerevisiae deletion strains, locus YOR069W, strain VPS5, hits give low values 1.01 | S. cerevisiae deletion strains, locus YOR070C, strain gyp1, hits give low values 0.989 | S. cerevisiae deletion strains, locus YOR080W, strain dia2, hits give low values 0.998 | S. cerevisiae deletion strains, locus YOR083W, strain WHI5, hits give low values 0.904 | S. cerevisiae deletion strains, locus YOR106W, strain vam3, hits give low values 0.94 | S. cerevisiae deletion strains, locus YOR136W, strain idh2, hits give low values 0.994 | S. cerevisiae deletion strains, locus YOR144C, strain elg1, hits give low values 1 | S. cerevisiae deletion strains, locus YOR184W, strain ser1, hits give low values 0.945 | S. cerevisiae deletion strains, locus YOR231W, strain MKK1, hits give low values 0.96 | S. cerevisiae deletion strains, locus YOR265W, strain rbl2, hits give low values 0.998 | S. cerevisiae deletion strains, locus YOR270C, strain vph1, hits give low values 0.924 | S. cerevisiae deletion strains, locus YOR290C, strain snf2, hits give low values 0.971 | S. cerevisiae deletion strains, locus YOR316C, strain cot1, hits give low values 1.02 | S. cerevisiae deletion strains, locus YPL051W, strain arl3, hits give low values 0.959 | S. cerevisiae deletion strains, locus YPL055C, strain LGE1, hits give low values 0.842 | S. cerevisiae deletion strains, locus YPL078C, strain atp4, hits give low values 0.91 | S. cerevisiae deletion strains, locus YPL240C, strain hsp82, hits give low values 1.01 | S. cerevisiae deletion strains, locus YPL241C, strain CIN2, hits give low values 1.02 | S. cerevisiae deletion strains, locus YPL256C, strain CLN2, hits give low values 0.931 | S. cerevisiae deletion strains, locus YPR119W, strain clb2, hits give low values 1 | S. cerevisiae deletion strains, locus YPR141C, strain kar3, hits give low values 1.02 | S. cerevisiae deletion strains, locus YPR163C, strain tif3, hits give low values 1.03 | S. cerevisiae deletion strains, locus YPR167C, strain met16, hits give low values 1.01 | S. cerevisiae deletion strains, strain wtn01, hits give low values 0.995 | S. cerevisiae strains, strain wild type, hits give low values 0.967

— PubChem BioAssay AID1159580 (chemical genetic matrix, 2015)
